Data on 111 molecules can be found in PubChem BioAssay AID686978 (National Center for Advancing Translational Sciences (NCATS), 2013).

The structures appear in SMILES notation. The whole screen tested about 420,000 compounds, of which about 64,000 (15%) were called active. Not shown: some 27% with an inconclusive outcome. Calls follow the shape of the dose curve; as a rule, active = well fitted inhibition curve with a large enough effect; inconclusive = small, poorly fitted or top-dose-only effect; inactive = flat fitted curve, though single readings scatter. Only a sample is shown. Where a call stands in place of a potency, no number is given.
Potency is read from the fitted curve at half-maximal effect.

This assay is described as follows: qHTS for Inhibitors of human tyrosyl-DNA phosphodiesterase 1 (TDP1): qHTS in cells in absence of CPT. Also: nearly all actives have a fitted effect of over 55% in size. The conditions noted are these: DT40 Tdp1-/- hTDP1 cells, no CPT, ATP luminescence, 48 h; activity change, negative = growth inhibition: at 46.2 µM (top of the series). The method, boiled down: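 Growth kinetics read by CellTiter-Glo luminescence after ≥48 hr at 37 °C. Cells: DT40 Tdp1-/- stably carrying human TDP1, 400 per well, compound exposure in the absence of CPT (DMSO vehicle).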
Regarding `O=S(=O)(Nc1ccc(-c2ccc(N3CCOCC3)nn2)cc1)c1cc(Cl)ccc1Cl`, the Potency entry was “inactive”. Regarding `O=C(CSc1nnc2ccc(-c3ccncc3)nn12)N1CCCCC1`, the Potency entry was “inactive”. With `Cc1cc(OCCCCOc2ccc(C#N)cc2)ccc1[N+](=O)[O-]`, the Potency is 8.2 µM (active). Under `COc1cccc(C(=O)Nc2nnc(S(=O)(=O)N(C)c3ccccc3)s2)c1` stands “inactive”.

Regarding `CCc1nnc(NS(=O)(=O)c2ccc(NC(=S)NC(=O)c3cccs3)cc2)s1`, the Potency entry was “inactive”. The result for `CCN1C(=O)C(=O)N(CC(=O)Nc2cc(C)ccc2C)C1=O` reads “inactive”; that for `O=C(N/N=C/c1ccco1)c1ccc(C(=O)N/N=C/c2ccco2)o1`, “inactive”; that for `COC(=O)C1[C@H]2SC(C)(C)C(C(=O)OC)N2C(=O)N1Cc1nc2ccccc2s1` (stereo partly specified), “inactive”. The result for `Cc1cc2ccccn2c1C(=O)c1cccc(S(=O)(=O)N2CCOCC2)c1` reads 16.4 µM (active); that for `COc1ccc(N(C)C(=O)CCS(=O)(=O)c2cccc3nsnc23)cc1`, “inactive”. The result for `CCN(Cc1ccncc1)C(=O)c1cccc(S(=O)(=O)N2CCOCC2)c1` reads “inactive”; that for `O=C(NCc1cccnc1)Nc1cccc(NC(=O)NCc2cccnc2)c1F`, “inactive”; that for `CC(C)Cc1nnc(NC(=O)CCNC(=O)c2ccccc2Cl)s1`, “inactive”.

With `COc1ccc(CCNC(=O)COC(=O)c2ncc(Cl)c(Cl)c2Cl)cc1OC`, the Potency result is “inactive”.

With `COc1ccc(N2CCN(C(=O)CCc3nc(-c4ccc(C)cc4)no3)CC2)cc1`, the Potency entry was “inactive”. Under `COc1ccc(Cl)cc1S(=O)(=O)N1CCC(O)(c2ccc(Cl)cc2)CC1` stands “inactive”. Under `CCOC(=O)c1c(NC(=O)NC(C)(C)C)sc2c1CCN(C)C2` stands “inactive”; under `Cc1ccccc1NCC(=O)N/N=C\c1ccc([N+](=O)[O-])s1`, 9.2 µM (active); under `CC(C)[C@H](NC(=O)N1CC(=O)Nc2ccccc21)C(=O)N[C@@H](Cc1c[nH]c2ccccc12)C(=O)O`, “inactive”. Under `COC(=O)/C(NC(C)=O)=C(\C)c1ccc(Cl)cc1` stands “inactive”. For the molecule `COc1ccc(OC)c(CN2CCN(C(=O)CNC(=O)c3cc(C)cc(C)c3)CC2)c1`, the Potency entry was “inactive”. Consider `COc1ccccc1CCNC(=O)CN1C(=O)NC2(CCCC2)C1=O`, for which the Potency entry is “inactive”.

For the molecule `CC1CCN(S(=O)(=O)c2ccc(S(=O)(=O)NCc3cccnc3)cc2)CC1`, the Potency entry is “inactive”. In the case of `COC(=O)c1cc2n(n1)CCCNC2=O`, the Potency entry was “inactive”.

For the molecule `COCCNc1ncnc2ccc(-c3ccccc3CN(C)C)cc12`, the Potency entry was “inactive”. With `Cc1cc(N2C(=O)c3ccc(C(=O)NCc4ccccc4)cc3C2=O)no1`, the Potency result is “inactive”. Turning to `O=C(NCC(O)c1ccc([N+](=O)[O-])cc1)C1CCCCC1` (stereo unspecified), the Potency entry is “inactive”. Under `COc1ccc(S(=O)(=O)N2CCCCC2)cc1C(=O)NC1CCS(=O)(=O)C1` (stereo unspecified) stands “inactive”. As to `COC(=O)CNC(=O)c1cc(-c2ccncc2)nc2ccccc12`, the Potency result was “inactive”.

Turning to `Cc1ccc(NC(=O)Cn2nc(C)c3ccccc3c2=O)c(C)c1`, the Potency result is “inactive”. `CCC(C)N1CC(=O)N2Cc3[nH]c4ccccc4c3C[C@H]2C1=O` (stereo partly specified): the Potency result was “inactive”. With `COc1ccc(-c2cc(-c3nc(-c4cc(OC)c(OC)c(OC)c4)no3)[nH]n2)c(OC)c1`, the Potency was 13 µM (active). Under `CCN1CCN(C(=O)c2ccc(CN(c3ccc(C)c(C)c3)S(C)(=O)=O)cc2)CC1` stands “inactive”; under `CCCCNC(=O)C[C@@H]1C[C@@]2(C(=O)OCC)CCC=C2N(Cc2ccco2)C1=O`, “inactive”. `COc1ccc(CCNC(=S)N2CCN(S(=O)(=O)c3ccc(F)cc3)CC2)cc1`: the Potency entry was “inactive”. Under `Cc1cc(C)cc(NC(=O)COc2coc(CN3CCN(c4ccccc4)CC3)cc2=O)c1` stands “inactive”. Under `COc1cc(C(=O)Nc2ccc(-n3c(C)nc4ccccc4c3=O)cc2)cc(OC)c1OC` stands 18.4 µM (active); under `CCCC(=O)Nc1ccc2oc(-c3ccc(O)c(Br)c3)nc2c1`, “inactive”; under `CC1(Oc2ccccc2-c2ccno2)CCN(Cc2ccc(-c3ccccc3)o2)C1` (stereo unspecified), 23.1 µM (active). The result for `O=S1(=O)CCO[C@H]2Cc3ccccc3[C@H]2N1Cc1ccccc1` reads “inactive”; that for `CC(=O)N1CC2(C)CN(C(C)=O)CC(C)(C1)C2=O`, “inactive”; that for `COc1ccc(OC)c(NC(=O)/C=C/c2ccc(C)o2)c1`, “inactive”. For the molecule `COc1ccc(S(=O)(=O)N2CCCC(C(=O)NCCCn3ccnc3)C2)cc1OC` (stereo unspecified), the Potency result was “inactive”.

With `COc1ccc(CCNC(=O)COC(=O)Cc2cc(OC)c(OC)c(OC)c2)cc1`, the Potency entry was “inactive”.

With `Cc1ccc(-c2cc(=O)c3ccc(Cl)cc3[nH]2)cc1`, the Potency result is “inactive”.

Turning to `C/C(=N\Nc1nc(Nc2ccccc2)nc(N2CCOCC2)n1)c1cccs1`, the Potency was 20.6 µM (active).

`O=C(COC(=O)c1c2c(nc3ccccc13)/C(=C\c1cccs1)CCC2)Nc1ccccc1Cl`: the Potency was 13 µM (active). Under `CC(=O)Nc1ccc(NC(=O)COC(=O)C2CCC(C(C)(C)C)CC2)cc1` (stereo unspecified) stands “inactive”. In the case of `CCOC(=O)C1CCN(Cc2ccc(-c3ccccc3)cc2)CC1`, the Potency result is “inactive”. For `O=C(COC(=O)c1ccc(N2CCCC2=O)cc1)c1ccc(OC(F)F)cc1`, the Potency result is “inactive”. Under `COC(C(=O)Nc1ccc(C(C)=O)cc1)c1ccccc1` (stereo unspecified) stands “inactive”.

For `C=CC(COCc1ccccc1)N(Cc1ccccc1)S(=O)(=O)c1ccccc1Br` (stereo unspecified), the Potency is 16.4 µM (active). Under `CCCCSc1nnc(-c2ccc(NC(=O)CC)cc2)n1C` stands “inactive”. In the case of `COc1ccc(CCNC(=O)C(=O)NCC2OCCN2S(=O)(=O)c2ccc(F)cc2)cc1OC` (stereo unspecified), the Potency entry is “inactive”. Under `Cn1c(SCC(=O)N/N=C/c2ccc(O)c(O)c2)nc2ccccc21` stands 18.4 µM (active); under `O=C(CN(c1cc(C(F)(F)F)ccc1Cl)S(=O)(=O)c1ccccc1)NCc1cccnc1`, 18.4 µM (active); under `CC(=O)NCCc1ccc(S(=O)(=O)N(C)C2CCS(=O)(=O)C2)cc1` (stereo unspecified), “inactive”. Under `O=S(=O)(Nc1ccc2cn[nH]c2c1)c1ccccc1` stands “inactive”; under `Cn1nc(C(=O)OCC(=O)N(Cc2ccccc2)C(C)(C)C)c2ccccc2c1=O`, “inactive”. In the case of `Cc1ccc(C(=O)CSc2nc3ccccc3c(=O)n2N)o1`, the Potency result was “inactive”. Turning to `Cc1cc2nc(-c3ccc(F)cc3)c(Cc3ccsc3)n2c(C)c1Br`, the Potency is 11.6 µM (active).

In the case of `Cc1nc(C)c(-c2csc(NCCc3ccccc3)n2)s1`, the Potency is 13 µM (active). Under `CCN(c1ccccc1)S(=O)(=O)c1cc2c(cc1C)n(C)c(=O)c(=O)n2C` stands “inactive”. With `N#C/C(=C/c1cccc([N+](=O)[O-])c1)c1nnc2n1CCCCC2`, the Potency is 13 µM (active). Under `Oc1ccccc1/C=N/n1c(-c2cccs2)n[nH]c1=S` stands “inactive”; under `CN(C)C(=O)[C@@H]1C[C@@H](Sc2nc3ccccc3[nH]2)CN1Cc1ccc(Cl)cc1`, “inactive”; under `S=c1[nH]c(-c2cccs2)cn1-c1ccccc1`, “inactive”. Turning to `COc1ccc(CN2[C@@H](CC(=O)O)c3cc(F)ccc3S2(=O)=O)cc1`, the Potency result was “inactive”. `COC(=O)CN1C(=O)N/C(=C/c2ccc(OC)c(C)c2OC)C1=O`: the Potency entry was “inactive”. The result for `C/C(=N\NC(=O)C1(C)CC1(Br)Br)c1ccc(C)cc1C` (stereo unspecified) reads “inactive”; that for `O=C(Nc1ccc(S(=O)(=O)N2CCOCC2)cc1)C1CCN(S(=O)(=O)c2ccc(Cl)cc2)CC1`, 10.3 µM (active); that for `COc1ccc(OC)c(-c2csc(NC(=O)C3=NNC(=O)CC3)n2)c1`, 13 µM (active). Under `COC(=O)c1ccccc1NC(=O)CSc1nnnn1C` stands “inactive”; under `COc1ccc(C(=O)Nc2c(Cl)cc(Cl)cc2C(=O)N2CCC(C)CC2)cc1`, “inactive”. Under `O=C(O)c1ccc(COCC(F)(F)F)cc1` stands “inactive”. Regarding `CCn1cc(NC(=O)Nc2ccc(OC)c(OC)c2)c(C(N)=O)n1`, the Potency result was “inactive”. In the case of `CCN1CCN(c2nc(Nc3cc(OC)ccc3OC)nc(Nc3cc(OC)ccc3OC)n2)CC1`, the Potency is 23.1 µM (active). Under `COc1ccc(OC)c(C2N(c3ccccn3)C(=O)C3CCCN32)c1` (stereo unspecified) stands “inactive”. Under `Cn1nccc1C(=O)NCC1CCC2(CCN(Cc3c(O)ccc4ccccc34)CC2)O1` (stereo unspecified) stands “inactive”; under `Cc1ccccc1C(OCCN(C)C)C1CCCCC1` (stereo unspecified), 29.1 µM (active); under `CCOC(=O)c1ccc(NC(=O)CCn2c(=O)oc3ccccc32)cc1`, “inactive”. In the case of `CC(=O)c1ccc(Oc2cc(C)nc(-n3nc(C)cc3C)n2)cc1`, the Potency is 0.58 µM (active). Under `COC(=O)CSc1nccc(-c2cccs2)n1` stands “inactive”.

Turning to `O=C(CNC(=O)c1cccnc1)N/N=C/c1cccnc1`, the Potency result was “inactive”. `Cc1cccc(C(=O)N2CCN(S(=O)(=O)N3CCCCC3)CC2)c1`: the Potency entry was “inactive”. `CCN1C(=O)[C@H]2[C@@H](c3ccc(C(F)(F)F)cc3)N[C@]3(CCCN(Cc4ccc(Br)cc4)C3=O)[C@H]2C1=O`: the Potency was 9.2 µM (active). The result for `Cc1ccc(C)c(NC(=S)NNC(=O)c2csc(C)c2)c1` reads 18.4 µM (active); that for `Cc1c(N=Nc2ccc(N(C)C)cc2)c(=O)n(-c2ccccc2)n1C`, “inactive”; that for `Cc1ccc(N(CC(=O)NCC2CCCO2)C(=O)CNS(=O)(=O)c2ccc(Cl)cc2)cc1` (stereo unspecified), “inactive”.

In the case of `CC1(C(=O)NS(=O)(=O)c2cccc(F)c2)CCN1C(=O)Cc1cc(F)ccc1F` (stereo unspecified), the Potency entry is “inactive”. Under `N#CCCn1c(=O)c(-c2cc(F)cc(F)c2)nc2cnc(Oc3ccccc3)nc21` stands “inactive”; under `CN(C)c1cccc(C(=O)N2CCC(n3nccc3NC(=O)C3CCOC3)CC2)c1` (stereo unspecified), “inactive”; under `COC(C)(C)[C@]12CC(O)(C(C)C)ON1[C@H]1CCCCC1N2O` (stereo partly specified), “inactive”.

With `CCOc1ccc(OCC(=O)OC(C)C(=O)NC2CCCCC2C)cc1` (stereo unspecified), the Potency entry is “inactive”. On to `O=C(Nc1ccccc1)N[C@H]1C[C@H](C(=O)O)Nc2cc(Cl)cc(Cl)c21`, for which the Potency result is “inactive”. In the case of `COC(=O)[C@H](C(C)C)n1c(C)c(C(C)=O)c(C(C)=O)c1C`, the Potency result was “inactive”. Under `CN(Cc1ccccc1)S(=O)(=O)c1ccc(F)c(C(=O)Nc2cccc(Cl)c2Cl)c1` stands “inactive”; under `CC1=CC(=O)C=CC1(C)C(Cl)(Cl)Cl` (stereo unspecified), “inactive”.

Consider `COc1ccnc(Oc2ccccc2)n1`, for which the Potency entry was “inactive”. As for `CC(OC(=O)/C=C/c1ccccc1)C(=O)NC1CCCCC1C` (stereo unspecified), the Potency entry was “inactive”. Under `O=C(Nc1ccc(NC(=O)c2ccccc2F)cc1)c1ccccc1F` stands “inactive”; under `CCOc1ccc(CN(Cc2ccco2)S(=O)(=O)c2ccc(-n3cnnn3)c(OC)c2)cc1`, 16.4 µM (active).

`Cn1ccnc1-c1nnn(-c2ccc(F)cc2)n1`: the Potency entry is “inactive”.

Turning to `Cn1c(SCC(=O)c2ccccc2)ncc(C(=O)Nc2ccc(F)cc2)c1=O`, the Potency entry was “inactive”.

As for `O=C(COc1ccccc1)NCCc1nc2ccccc2[nH]1`, the Potency entry is “inactive”. Under `C[C@H]1CN([C@@H](C)CO)C(=O)CCCn2nncc2CO[C@@H]1CN(C)S(=O)(=O)c1cccc(C#N)c1` stands “inactive”. Take `Cn1c(=O)c(=O)n(C)c2cc(S(=O)(=O)CCC(=O)N3CCCCC3)ccc21`: the Potency entry was “inactive”.

Turning to `O=C(c1ccc2c(c1)N(Cc1ccccc1)C(=O)c1ccccc1S2(=O)=O)N1CCCC1`, the Potency was 23.1 µM (active).

Regarding `COc1ccc(CC2(CO)CCN(Cc3cnn(C)c3)CC2)cc1`, the Potency result was “inactive”. On to `CCCNC(=O)C1(C)CCN1C(=O)Cc1ccc(-c2ccccc2)cc1` (stereo unspecified), for which the Potency is 9.2 µM (active). The result for `CC(NC(=O)CNC(=O)Cc1cccc2ccccc12)c1ccc(S(N)(=O)=O)cc1` (stereo unspecified) reads “inactive”.
